For 13 compounds, growth results are on record in PubChem BioAssay (NCI).

This is part of a sample that, as a whole, favours compounds with a hit. Of some 83,000 tested, about 20% had one in any assay.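 Testing used 96-well plates and a 48-hour single-concentration exposure. Example: -40 means 40% of the starting cells died.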 A number with no mark means an inactive call. The source made the active and inactive calls. How the source made its calls: active means growth percent below 10; inactive means the rest.

Among the test systems are NCI-H23 lung; NCI-H226 lung; NCI-H322M lung; HOP-62 NSCLC; NCI-H460 lung; HOP-92 NSCLC; NCI-H522 lung; A549/ATCC NSCLC; 786-0 renal; COLO 205 colon.
What all share (assay): NCI-60 one-dose screen, 48 h (100 = growth as untreated, 0 = no growth, -100 = all killed)
Common to all, as to settings: 10 µM unless noted

For the compound `CC1(C)CC(=O)C2=C(C1)N(c1ccc(OC(F)(F)F)cc1)C(N)=C(C#N)C2c1ccc(Cl)cc1` (stereo not given), the growth is 85.6% in the experiment on NCI-H23 lung; 90.7% in the experiment with NCI-H226 lung; 91.3% in the experiment with NCI-H322M lung; 72.7% in the experiment with HOP-62 NSCLC; 93.7% with NCI-H460 lung; 58.5% with HOP-92 NSCLC. In addition, the growth in the experiment with NCI-H522 lung is 63.1%; in the experiment with A549/ATCC NSCLC, 76.3%; in the experiment on 786-0 renal, 78.6%; with COLO 205 colon, 96.6%.

Consider `CC(CN1CCCCC1)C(=O)c1ccccc1` (stereo not given), for which the growth in the experiment with NCI-H23 lung is 101%; with NCI-H226 lung it was 103%; with NCI-H322M lung it was 102%; in the experiment on HOP-62 NSCLC, 103%; with NCI-H460 lung, 105%; in the experiment with HOP-92 NSCLC, 79%. The growth in the experiment with NCI-H522 lung is -57.1% (active); with A549/ATCC NSCLC, 98%; in the experiment on 786-0 renal, 105%; in the experiment with COLO 205 colon, 108%.

With `COc1cccc(Nc2nccc(Nc3ccc4[nH]ncc4c3)n2)c1`, the growth with NCI-H23 lung is -29.1% (active); in the experiment on NCI-H226 lung, -17.3% (active); with NCI-H322M lung, 7.17% (active); in the experiment with HOP-62 NSCLC, -11.4% (active); with NCI-H460 lung it was -68.1% (active); in the experiment on HOP-92 NSCLC, -11.2% (active). In addition, the growth in the experiment on NCI-H522 lung is -68.4% (active); in the experiment with A549/ATCC NSCLC it was -68.3% (active); in the experiment with 786-0 renal it was -12.5% (active); with COLO 205 colon, -88.4% (active).

On to `O=C(NCCc1ccc(O)c(O)c1)C12CC3CC(CC(C3)C1)C2`, for which the growth is 84.9% with NCI-H23 lung; 93.7% with NCI-H226 lung; 114% in the experiment with NCI-H322M lung; 74.3% in the experiment on HOP-62 NSCLC; 110% with NCI-H460 lung; 65.5% with HOP-92 NSCLC. Moreover, the growth in the experiment with NCI-H522 lung is 9.83% (active); with A549/ATCC NSCLC it was 105%; with 786-0 renal it was 87.9%; in the experiment on COLO 205 colon, 90%.

As to `O=C(NCCCNc1cc(-c2cn(-c3ccccc3)nc2-c2cccc(O)c2)ccn1)c1cccc(O)c1`, the growth with NCI-H23 lung is 67.3%; in the experiment on NCI-H226 lung, 86.6%; in the experiment with NCI-H322M lung, 111%; in the experiment with HOP-62 NSCLC, 85.3%; in the experiment on NCI-H460 lung it was 69.6%; in the experiment on HOP-92 NSCLC, 57.2%. For the same compound, the growth was 53% in the experiment on NCI-H522 lung, 53.4% in the experiment with A549/ATCC NSCLC, 63.8% in the experiment with 786-0 renal and 80.2% in the experiment with COLO 205 colon.

As for `CCCCCCCCCCCC(c1ccccc1)[N+](C)(C)C` (stereo not given), the growth is 15.7% with NCI-H23 lung; 21% with NCI-H226 lung; 57.3% in the experiment on NCI-H322M lung; 16.9% with HOP-62 NSCLC; 16.4% with NCI-H460 lung; -16.5% (active) with HOP-92 NSCLC. The growth is 5.04% (active) with NCI-H522 lung, 28.2% in the experiment with A549/ATCC NSCLC, 20.5% with 786-0 renal and -74.7% (active) in the experiment on COLO 205 colon.

Consider `CCCc1cc2c(=O)c(C(=O)OC)c[nH]c2cc1N(CC)CC`, for which the growth is 102% in the experiment with NCI-H23 lung; 81.7% with NCI-H226 lung; 84.2% in the experiment on NCI-H322M lung; 90% in the experiment on HOP-62 NSCLC; 102% with NCI-H460 lung; 111% in the experiment with HOP-92 NSCLC. In addition, the growth in the experiment on NCI-H522 lung is 73.7%; in the experiment on A549/ATCC NSCLC, -20% (active); in the experiment on 786-0 renal, 101%; in the experiment on COLO 205 colon it was 119%.

Consider `Cc1cccc(NC(=O)N/C(N)=N/c2nc(C)c(C)s2)c1`, for which the growth in the experiment with NCI-H23 lung is 61.9%; in the experiment on NCI-H226 lung, 71.3%; with NCI-H322M lung, 82.7%; in the experiment on HOP-62 NSCLC it was 55.3%; with NCI-H460 lung, 20.2%; in the experiment with HOP-92 NSCLC, 67.5%. The growth in the experiment on NCI-H522 lung is 24.2%; with A549/ATCC NSCLC it was 42.6%; in the experiment on 786-0 renal, 83.1%; in the experiment with COLO 205 colon, 36%.

For `CCc1ccccc1NC(=O)/C(C#N)=C/c1ccc(OC)cc1`, the growth is 98.2% with NCI-H23 lung; 97.5% in the experiment on NCI-H226 lung; 87.8% in the experiment with NCI-H322M lung; 96% in the experiment with HOP-62 NSCLC; 104% with NCI-H460 lung; 86.9% in the experiment with HOP-92 NSCLC. Moreover, the growth was 91.4% with NCI-H522 lung, 94% in the experiment with A549/ATCC NSCLC, 107% in the experiment with 786-0 renal and 119% in the experiment on COLO 205 colon.

As for `CC(C)C(NC(=O)C1(NC(=O)OCc2ccccc2)CCCC1)C(=O)O` (stereo not given), the growth is 99.6% in the experiment on NCI-H23 lung; 104% in the experiment with NCI-H226 lung; 106% in the experiment with NCI-H322M lung; 119% in the experiment on HOP-62 NSCLC; 100% in the experiment with NCI-H460 lung; 92% with HOP-92 NSCLC. Moreover, the growth is 88.9% in the experiment on NCI-H522 lung, 106% in the experiment on A549/ATCC NSCLC, 104% in the experiment with 786-0 renal and 107% in the experiment on COLO 205 colon.

As for `Cc1ccc(Cl)cc1NC(=O)c1cc2ccccc2cc1O`, the growth in the experiment with NCI-H23 lung is -30.4% (active); in the experiment with NCI-H226 lung, -35.6% (active); in the experiment on NCI-H322M lung, -3.32% (active); in the experiment with HOP-62 NSCLC, -23.8% (active); in the experiment with NCI-H460 lung, -22.5% (active); in the experiment with HOP-92 NSCLC it was -10.5% (active). Also, the growth in the experiment with NCI-H522 lung was -18% (active); with A549/ATCC NSCLC, 13.9%; in the experiment with 786-0 renal, -6.83% (active); in the experiment with COLO 205 colon, 1.54% (active).

For `FC(F)(F)c1cc(Nc2ccc3cc(OCCCN4CCOCC4)ccc3n2)ccc1Cl`, the growth was 36% with NCI-H23 lung; 68.2% with NCI-H226 lung; 66.4% in the experiment on NCI-H322M lung; 12.3% with HOP-62 NSCLC; 6.76% (active) with NCI-H460 lung; 26.1% in the experiment on HOP-92 NSCLC. Further, the growth in the experiment with NCI-H522 lung was -22.1% (active); in the experiment with A549/ATCC NSCLC it was 28.3%; in the experiment on 786-0 renal, -64.5% (active); with COLO 205 colon, -69.3% (active).

Regarding `CCc1ccccc1-n1c(N)c(C#N)c(-c2ccc(N(C)C)cc2)c(C#N)c1=O`, the growth is 96.2% with NCI-H23 lung; 98.6% in the experiment on NCI-H226 lung; 86.3% with NCI-H322M lung; 106% in the experiment on HOP-62 NSCLC; 96.4% with NCI-H460 lung; 68.3% with HOP-92 NSCLC. Besides, the growth in the experiment with NCI-H522 lung is 93.7%; with A549/ATCC NSCLC, 98.9%; with 786-0 renal, 93.9%; in the experiment on COLO 205 colon, 114%.
